Compound activity from PubChem BioAssay.
Nrf2 activator = activates Nrf2 signaling; AID 624171; 410,000 tested, 0.31% active; Potency, µM (top dose mostly 46.1 µM), without a hit: at the highest dose activation, hits mostly activators; AREc32 ARE-luciferase reporter (MCF7-derived line), luminescence, 24 h; also: potency is read from the fitted curve at half-maximal effect; % of control where 0% means no effect; nearly all actives have a fitted effect of over 65% in size
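Luciferase luminescence (Steady-Glo, 30 min at room temperature) served as the read-out of ARE activation in AREc32 cells treated with compounds for 24 hr at 37 deg C.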
A549 viability = kills or reduces viability of A549 cells in Nrf2 counter-screen; Potency, µM (top dose mostly 46 µM), inactives show at the top dose activity change, negative = cytotoxicity, actives largely listed as inhibitors; A549 ARE-Fluc cells, CellTiter-Fluor viability, 18-24 h; 390,000 tested, 0.16% active; also: potency is read from the fitted curve at half-maximal effect; % is scaled to controls: 0 for no effect and ±100 for the full control effect
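A549 ARE-Fluc cells in 5% FBS OPTI-MEM, 5000 cells/well, rested 2 h then exposed to compounds in concentration-response for 18-24 h at 37 °C. Viability by CellTiter-Fluor fluorescence (Ex 405/Em 525) after 30 min; luciferase luminescence (BugLite, 15 min, RT) read afterwards.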
BRCA1 expr up = activators of BRCA1 expression | 380,000 tested, 1.1% active | MCF7-BRCA1-FFLuc reporter, luminescence, 48 h; response scale: scaled: vehicle 0%, 10 µM genistein 100% | Potency, µM (highest dose often 46.1 µM), without a hit: at the top dose activation, actives largely listed as activators; also: potency is read from the fitted curve at half-maximal effect; nearly all actives have a fitted effect of over 80% in size
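Luminescence from a BRCA1-driven firefly luciferase in MCF7 cells was the read-out, taken 15 min after substrate addition following 48 h compound exposure at 37 °C. Data were normalized to a 10 microM genistein control and DMSO vehicle.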
IL-2 act = IL-2 activation. activation, % (series mostly up to about 46 µM). IL-2 activation reporter assay, cell-based qHTS; stimulated with anti-CD3/CD4/CD28 beads; in transgenic mouse T cells. 360,000 tested, 0.065% active; in the data active = activation above about 50%; inconclusive = mostly about 30% to 49%; also: 0% is about no effect
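Using fluorescent plate cytometry, EGFP and DsRed are detected in transgenic mouse T cells stimulated 18 h at 37 degrees C with antibody-coated beads after 60 min compound pretreatment.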
Nrf2 block = blocks Nrf2 signaling; A549 ARE-Fluc reporter, luciferase luminescence, 18-24 h; Potency, µM (series often up to 46 µM), without a hit: at the highest dose activity change, negative = inhibition, actives largely listed as inhibitors; 360,000 tested, 2.1% active; AID 504444; also: potency is read from the fitted curve at half-maximal effect; % is scaled to controls: 0 for no effect and ±100 for the full control effect; nearly all actives have a fitted effect of over 60% in size
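Reporter: ARE-Fluc in A549. Exposure: 18-24 h, 37 °C, 5% CO2, 5% FBS OPTI-MEM. Readouts: fluorescent cytotoxicity (CellTiter-Fluor), then luminescent Nrf2 signal after BugLite.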
p53 reactivation = mutant p53 re-activation in reporter cells. H1299 p53-A138V BP100-luciferase reporter, luminescence, 24 h. Potency, µM (series often up to 92.2 µM), without a hit: at the top dose activity change, positive = activation, hits mostly activators. 320,000 tested, 0.063% active. AID 504706; also: potency is read from the fitted curve at half-maximal effect; % of control where 0% means no effect; nearly all actives have a fitted effect of over 45% in size
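p53-null H1299 cells stably carrying temperature-sensitive p53-A138V and a BP100-luciferase reporter were pinned with compounds (4-point, 1:5 series) and held 24 hrs at 37 deg C. Luminescence was read 10 min after detection reagent.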
The depositor's hits bear a star; u = inconclusive; x = not tested or not shown. Most compounds without a hit are left out; they make up all but 3.2% or so of the library. Unless noted, calls follow the shape of the dose curve; as a rule, active = well fitted curve in the direction sought with a large enough effect; inconclusive = small, poorly fitted or top-dose-only effect, or another doubt; inactive = no such curve, though single readings can be large; an effect the other way counts as inactive or inconclusive.

SMILES	Nrf2 activator	A549 viability	BRCA1 expr up	IL-2 act	Nrf2 block	p53 reactivation
Cn1cc(Cl)c(/C(N)=N/OC(=O)c2ccccc2C(F)(F)F)n1	5%	-1%	11µM*	-1	u	u
O=C(Cc1c[nH]c2ccccc12)N1CCc2ccccc21	3%	-2%	11µM*	3	11%	29%
O=C(NC1CCCCC1)c1ccc(S(=O)(=O)NCc2ccco2)cc1	0%	-4%	3%	-4	10%	9%
O=C(/C=C/c1cccc(Cl)c1Cl)OCC(=O)N1CCOCC1	18µM*	2%	16%	-1	-2%	21%
COc1ccc(-n2c(-c3ccc(C)cc3)cc3c2CC(C)(C)CC3=O)cc1Cl	0%	-1%	x	x	7%	x
CC(=O)Cc1nsc(Nc2ccc(Cl)cc2)n1	3%	-5%	10µM*	1	13%	0%
CCN(CC)CCn1nc2c3c(cccc3c1=O)-c1ccccc1-2	-2%	13µM*	-69%	-1	u	-4%
FC(F)(F)c1ccc(-c2nnc(-c3cccnc3)o2)cc1	0%	-3%	55%	0	26%	24%
O=C(CSc1ncc2c(n1)-c1ccccc1N(Cc1ccc(Cl)cc1)S2(=O)=O)c1ccc(Cl)cc1	-1%	0%	x	x	-7%	x
COc1ccc(C2=Nn3c(nnc3-c3ccccc3C)SC2)cc1	x	-13%	x	x	13%	x
CC(C)(C)c1ccc(C(=O)CS(=O)(=O)c2ccccc2)cc1	0%	2%	4µM*	0	u	15%
CCCCOc1cccc(NC(=O)CSc2nnc(C)s2)c1	0%	0%	x	x	u	x
COc1ccc(CN(Cc2ccccc2)C(=O)c2cccc(C#N)c2)cc1COc1ccc(NC(C)=O)cc1	x	-7%	-39%	x	u	x
COc1ccc(-c2onc(C)c2C)cc1S(=O)(=O)Nc1ccc(OC(F)(F)F)cc1	-1%	-7%	x	x	0%	x
O=C(Nc1ccccc1)c1cnc[nH]1	3%	-4%	87%	-2	5%	u
O=C(CCC1N=C2c3ccccc3N=C(SCc3cccc(F)c3)N2C1=O)NCc1cccs1 (stereo unspecified)	0%	-7%	x	x	x	x
CC1CCN(c2oc(-c3ccc(COc4ccc(Cl)cc4)o3)nc2C#N)CC1	-1%	4%	x	x	-17%	x
COc1ccc(Cn2cc(CN3CC(N4CCN(CCN(C)C)CC4)CS3(=O)=O)nn2)cc1 (stereo unspecified)	0%	x	20%	0	x	x
COc1cc(/C=C(\C#N)C(=O)Nc2cccc(C(=O)O)c2)ccc1OCc1ccc(F)cc1	3%	-3%	11µM*	0	4%	u
O=C(Nc1ccc(-c2nc3ccccc3o2)cc1)c1ccc(N2CCOCC2)c([N+](=O)[O-])c1	2%	u	-78%	2	16µM*	12%
O=C1NC[C@H](CCCCN2C[C@H](Cc3ccccc3)N(CCc3ccc(O)cc3)C(=O)C2=O)N(CCc2ccccc2)C1=O	0%	x	2%	1	x	x
O=C(NC(=O)c1ccc(F)cc1F)Nc1ccc(Cl)cc1	0%	-6%	2.8µM*	-1	u	5%
COc1ccc(S[C@@H](CCN2CC[C@H](NC(=O)OCc3ccccc3)CCC2=O)c2ccccc2)cc1	3%	-24%	-52%	-1	18µM*	11%
Cc1ccc(C(C)C)c(OCC(=O)Nc2cccc(NC(=O)c3ccco3)c2)c1	-3%	4%	x	x	-12%	x
O=C(c1ccc(Nc2nc3ccccc3n3nnnc23)cc1)N1CCN(c2ccc(F)cc2)CC1	5%	1%	x	x	-13%	x
CCOC(=O)c1ccc(NC(=O)C2CCCN(c3ncnc4onc(-c5ccc(F)cc5)c34)C2)cc1 (stereo unspecified)	2%	-2%	x	x	u	x
COc1ccccc1-c1nc(COc2ccc(Cl)cc2Cl)no1	2%	5%	4.5µM*	3	u	25%
Cn1nc(-c2ccccc2F)c2cc(C(=O)Nc3ccc4c(c3)OCCO4)sc21	6%	u	11%	2	15µM*	-3%
